Records with an inconclusive call do not appear. The source made the active and inactive calls. Unless noted, the call rests on the fitted dose curve; in most records, active means well fitted curve in the direction sought with a large enough effect in the repeat runs; inconclusive means weak or mixed curves; inactive means no such curve, though single readings can be large; an effect the other way counts as inactive or inconclusive.
Tests used:
[1] = molecular target: Aryl hydrocarbon receptor (Homo sapiens) (UniProt P35869); experiment: qHTS assay to identify small molecule that activate the aryl hydrocarbon receptor (AhR) signaling pathway (AID 743085);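 further: HG2L7.5c1 human HepG2 liver cells with stably integrated DRE-driven firefly reporter; series mostly up to about 70 µM; nearly all actives have a fitted effect of over 15% in size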
Aryl hydrocarbon receptor (Homo sapiens), sequence (P35869 whole entry, looked up): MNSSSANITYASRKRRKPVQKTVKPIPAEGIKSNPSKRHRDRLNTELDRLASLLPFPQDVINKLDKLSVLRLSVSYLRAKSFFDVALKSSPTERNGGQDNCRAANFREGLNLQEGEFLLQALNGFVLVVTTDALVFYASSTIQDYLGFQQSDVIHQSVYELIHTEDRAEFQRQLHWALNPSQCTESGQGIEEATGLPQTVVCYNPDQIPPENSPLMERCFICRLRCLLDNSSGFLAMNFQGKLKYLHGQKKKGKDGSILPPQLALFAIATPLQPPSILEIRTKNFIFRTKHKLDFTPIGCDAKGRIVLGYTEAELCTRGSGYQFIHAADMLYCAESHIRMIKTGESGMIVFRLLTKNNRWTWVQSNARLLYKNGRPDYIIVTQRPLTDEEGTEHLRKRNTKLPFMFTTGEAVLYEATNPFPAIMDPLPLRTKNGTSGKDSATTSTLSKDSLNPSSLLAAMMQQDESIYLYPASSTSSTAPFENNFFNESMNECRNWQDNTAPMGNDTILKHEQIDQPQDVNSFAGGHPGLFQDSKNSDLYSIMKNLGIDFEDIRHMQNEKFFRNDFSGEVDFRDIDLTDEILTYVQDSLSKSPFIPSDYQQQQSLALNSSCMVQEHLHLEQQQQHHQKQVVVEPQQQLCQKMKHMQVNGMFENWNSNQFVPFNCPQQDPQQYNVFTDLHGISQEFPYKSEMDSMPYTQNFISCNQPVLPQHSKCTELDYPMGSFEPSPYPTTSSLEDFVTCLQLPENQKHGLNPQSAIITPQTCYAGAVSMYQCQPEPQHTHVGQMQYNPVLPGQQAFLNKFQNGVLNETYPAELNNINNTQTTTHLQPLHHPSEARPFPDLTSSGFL
Method in brief: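 Stably transfected human liver carcinoma cells (HG2L7.5c1; 20 DRE-firefly luciferase) were incubated 5 h, dosed, and kept 24 h at 37C. Agonism was scored from increased luciferase luminescence.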

[2] = qHTS assay to identify small molecule that activate the aryl hydrocarbon receptor (AhR) signaling pathway - cell viability counter screen (AID 743086);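 further: HepG2 liver cells carrying the AhR DRE luciferase reporter; series mostly up to about 70 µM; nearly all actives have a fitted effect of over 45% in size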
Method in brief: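 HepG2-AhR-luc (HG2L7.5c1) cells, 4000/well, were preincubated 5 h at 37C, exposed to compound in qHTS format for 24 hr at 37C, then given CellTiter-Fluor for 30 min; viability was read as fluorescence in the reporter wells.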

[3] = molecular target: Peroxisome proliferator-activated receptor gamma (Homo sapiens) (UniProt P37231); experiment: qHTS assay to identify small molecule antagonists of the peroxisome proliferator-activated receptor gamma (PPARg) signaling pathway (AID 743191; calls by dose curve; further: series mostly up to about 63 µM; nearly all actives have a fitted effect of over 30% in size)
Peroxisome proliferator-activated receptor gamma (Homo sapiens), sequence (P37231 whole entry, looked up): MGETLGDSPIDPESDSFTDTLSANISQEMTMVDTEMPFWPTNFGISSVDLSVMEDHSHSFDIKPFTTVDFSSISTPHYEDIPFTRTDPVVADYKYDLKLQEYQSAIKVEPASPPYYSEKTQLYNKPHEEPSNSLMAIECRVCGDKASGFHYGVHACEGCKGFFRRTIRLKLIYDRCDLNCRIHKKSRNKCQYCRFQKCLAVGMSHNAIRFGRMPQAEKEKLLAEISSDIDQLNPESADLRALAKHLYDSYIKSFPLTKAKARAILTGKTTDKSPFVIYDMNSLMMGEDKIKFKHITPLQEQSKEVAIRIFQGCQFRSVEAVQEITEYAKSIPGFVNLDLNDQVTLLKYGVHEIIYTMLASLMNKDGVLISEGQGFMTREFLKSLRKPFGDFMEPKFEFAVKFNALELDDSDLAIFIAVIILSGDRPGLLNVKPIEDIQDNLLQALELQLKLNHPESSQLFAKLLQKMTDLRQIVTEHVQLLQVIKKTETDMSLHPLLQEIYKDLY
Method in brief: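 GeneBLAzer PPARg UAS-bla HEK293H cells carrying a UAS-driven beta-lactamase reporter were plated at 3000 cells/well, preincubated 5 h at 37C, then given compound for 17 h at 37C; LiveBLAzer B/G FRET substrate was read after 1 h at room temperature.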

[4] = qHTS assay to identify small molecule antagonists of the peroxisome proliferator-activated receptor gamma (PPARg) signaling pathway - cell viability counter screen (AID 743194); further: nearly all actives have a fitted effect of over 55% in size; further: potency means the concentration at half of the fitted maximal effect
Method in brief: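 PPARg-UAS-bla HEK293H cells were plated, rested 5 h at 37 C, then treated with compounds plus rosiglitazone (50 nM final) for 17 h at 37 C; viability was then read by CellTiter-Glo luminescence after 30 min at room temperature.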

[5] = qHTS assay for small molecule agonists of the antioxidant response element (ARE) signaling pathway - cell viability counter screen (AID 743203; calls by dose curve; further: nearly all actives have a fitted effect of over 55% in size)
Method in brief: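 ARE-bla HepG2 cells were plated, rested 5 h at 37C/5% CO2, then exposed to compounds in DMSO for 16 h. Viability was read as CellTiter-Glo luminescence after 30 min at room temperature, in the same wells as the ARE screen.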

[6] = qHTS assay for small molecule activators of the heat shock response signaling pathway - cell viability counter screen (AID 743209); further: nearly all actives have a fitted effect of over 50% in size
Method in brief: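 HSE-bla HeLa cells plated overnight, then exposed to Tox21 compounds (23 nL in DMSO) for 5 h at 37 C. After the bla reporter read, CellTiter-Glo was added in the same wells and luminescence read after 30 min at room temperature.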

[7] = qHTS assay for small molecule activators of the heat shock response signaling pathway (AID 743210; active means well fitted activation curve with a large enough effect in the signal ratio in the repeat runs, with a control signal flat, not every such curve was filed as active; the % refers to the signal ratio;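 further: HeLa cells with beta-lactamase reporter driven by heat shock elements; series mostly up to about 63 µM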)
Method in brief: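 Reporter gene assay: HeLa cells stably bearing an HSE-bla construct, compound treatment 5 h at 37 C, LiveBLAzer substrate 2.5 h at RT, fluorescence intensity.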

[8] = qHTS assay to identify small molecule agonists of the peroxisome proliferator-activated receptor delta (PPARd) signaling pathway - cell viability counter screen (AID 743211); further: nearly all actives have a fitted effect of over 55% in size; further: potency means the concentration at half of the fitted maximal effect
Method in brief: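 In the same wells used for beta-lactamase reporter measurement, cytotoxicity is scored by CellTiter-Glo. HEK293H PPARd-bla cells receive compound for 17 h at 37C following a 5 h settling period.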

[9] = qHTS assay to identify small molecule antagonists of the peroxisome proliferator-activated receptor delta (PPARd) signaling pathway - cell viability counter screen (AID 743213); further: nearly all actives have a fitted effect of over 50% in size; further: potency means the concentration at half of the fitted maximal effect
Method in brief: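 Viability counter-screen, qHTS format: PPARd-bla HEK293H, L165041 300 nM final, 17 h compound exposure at 37 C, CellTiter-Glo luminescence after 30 min RT.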

[10] = molecular target: Peroxisome proliferator-activated receptor delta (Homo sapiens) (UniProt Q03181); experiment: qHTS assay to identify small molecule antagonists of the peroxisome proliferator-activated receptor delta (PPARd) signaling pathway (AID 743215; active means well fitted inhibition curve with a large enough effect in the signal ratio in the repeat runs, not every such curve was filed as active; the % refers to the signal ratio;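 further: cells stimulated with agonist L165041 at 300 nM final during compound exposure; series mostly up to about 62 µM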)
Peroxisome proliferator-activated receptor delta (Homo sapiens), sequence (Q03181 whole entry, looked up): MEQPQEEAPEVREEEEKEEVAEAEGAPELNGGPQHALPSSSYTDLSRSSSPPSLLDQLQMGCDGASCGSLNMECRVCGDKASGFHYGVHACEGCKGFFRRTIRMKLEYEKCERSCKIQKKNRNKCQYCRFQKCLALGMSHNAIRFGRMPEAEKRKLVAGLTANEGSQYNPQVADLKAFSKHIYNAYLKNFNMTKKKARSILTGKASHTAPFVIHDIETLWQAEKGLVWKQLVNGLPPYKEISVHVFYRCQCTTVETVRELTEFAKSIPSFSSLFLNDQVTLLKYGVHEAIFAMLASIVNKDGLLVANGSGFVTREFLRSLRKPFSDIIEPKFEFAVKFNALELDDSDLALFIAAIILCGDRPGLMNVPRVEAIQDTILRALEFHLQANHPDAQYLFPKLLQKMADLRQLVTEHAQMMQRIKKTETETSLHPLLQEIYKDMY
Method in brief: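 PPARd-bla HEK293H cells (UAS-bla reporter) preincubated 5 h, then given compound plus 300 nM final L165041 agonist for 17 h at 37 C. Beta-lactamase activity read by LiveBLAzer B/G FRET substrate fluorescence after 2 h at room temperature.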

[11] = qHTS assay to identify small molecule agonists of the farnesoid-X-receptor (FXR) signaling pathway - cell viability counter screen (AID 743218); further: nearly all actives have a fitted effect of over 45% in size; further: potency means the concentration at half of the fitted maximal effect
Method in brief: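 FXR-UAS-bla HEK 293T cells exposed to compounds for 16 h at 37C. Cytotoxicity read in the same wells by CellTiter-Glo luminescence after 30 min at room temperature, following the beta-lactamase FRET read.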

[12] = qHTS assay to identify small molecule antagonists of the farnesoid-X-receptor (FXR) signaling pathway - cell viability counter screen (AID 743221; active means well fitted cell-killing curve with a large enough effect in the repeat runs, not every such curve was filed as active; further: nearly all actives have a fitted effect of over 50% in size; further: potency means the concentration at half of the fitted maximal effect)
Method in brief: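 Here viability was scored by luminescence after CellTiter-Glo addition to wells already read for beta-lactamase. Prior treatment: compound plus CDCA (50 uM final), 16 h, 37 C, HEK 293T FXR-bla cells.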

[13] = qHTS assay to identify aromatase inhibitors - cell viability counter screen (AID 743084);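 further: cells stimulated with testosterone during compound exposure; nearly all actives have a fitted effect of over 55% in size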
[14] = molecular target: Peroxisome proliferator-activated receptor gamma (Homo sapiens) (UniProt P37231); experiment: qHTS assay to identify small molecule agonists of the peroxisome proliferator-activated receptor gamma (PPARg) signaling pathway (AID 743094; active means well fitted activation curve with a large enough effect in the signal ratio in the repeat runs, not every such curve was filed as active; the % refers to the signal ratio)
Method in brief: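 GeneBLAzer PPARg UAS-bla HEK293H cells were plated, rested 5 h, then exposed to compounds for 17 h at 37C. Beta-lactamase activity was read by LiveBLAzer B/G FRET substrate fluorescence after 1 h at room temperature.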

[15] = molecular target: Peroxisome proliferator-activated receptor delta (Homo sapiens) (UniProt Q03181); experiment: qHTS assay to identify small molecule agonists of the peroxisome proliferator-activated receptor delta (PPARd) signaling pathway (AID 743212; calls by dose curve)
Method in brief: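 A PPARd-bla HEK293H line with beta-lactamase under an Upstream Activator Sequence is treated with compounds at 37 C. Substrate loading for 2 h at room temperature precedes the fluorescence measurement.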

[16] = molecular target: Vitamin D3 receptor (Homo sapiens) (UniProt P11473); experiment: qHTS assay to identify small molecule agonists of the vitamin D receptor (VDR) signaling pathway (AID 743222; calls by dose curve)
Vitamin D3 receptor (Homo sapiens), sequence (P11473 whole entry, looked up): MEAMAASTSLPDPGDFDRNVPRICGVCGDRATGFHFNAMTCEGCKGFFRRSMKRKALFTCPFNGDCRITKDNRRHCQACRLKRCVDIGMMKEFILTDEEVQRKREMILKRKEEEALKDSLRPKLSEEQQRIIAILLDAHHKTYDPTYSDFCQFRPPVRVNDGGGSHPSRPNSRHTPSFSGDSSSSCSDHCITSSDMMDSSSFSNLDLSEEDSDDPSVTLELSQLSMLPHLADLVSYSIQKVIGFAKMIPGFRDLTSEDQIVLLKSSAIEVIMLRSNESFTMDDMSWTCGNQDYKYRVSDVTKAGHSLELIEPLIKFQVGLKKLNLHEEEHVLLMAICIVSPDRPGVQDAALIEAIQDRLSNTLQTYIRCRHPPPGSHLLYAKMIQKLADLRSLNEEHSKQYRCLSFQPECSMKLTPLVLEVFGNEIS
Method in brief: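 VDR-bla cells plated 4 h at 37 C, then exposed to compounds for 16 h at 37 C. Beta-lactamase reporter activity measured by fluorescence after 2 h room-temperature loading with LiveBLAzer B/G FRET substrate.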

[17] = molecular target: Vitamin D3 receptor (Homo sapiens) (UniProt P11473); experiment: qHTS assay to identify small molecule antagonists of the vitamin D receptor (VDR) signaling pathway (AID 743223; active means well fitted inhibition curve with a large enough effect in the signal ratio in the repeat runs, not every such curve was filed as active; the % refers to the signal ratio; further: potency means the concentration at half of the fitted maximal effect)
Method in brief: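 Inhibition of agonist-driven VDR signalling is scored in VDR-bla cells: 3 nM final 1alpha,25-dihydroxyvitamin D3 plus compound, 16 h at 37C, then beta-lactamase detection by FRET substrate fluorescence after 2 h.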

[18] = qHTS assay for small molecule agonists of the antioxidant response element (ARE) signaling pathway (AID 743202; active means well fitted activation curve with a large enough effect in the signal ratio in the repeat runs, not every such curve was filed as active; the % refers to the signal ratio)
Method in brief: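 Compounds delivered in DMSO to ARE-bla HepG2 cells (2,000 cells/well, pre-incubated 5 h) and left 16 h at 37 C. LiveBLAzer B/G FRET substrate then added for 2 h at RT before fluorescence reading.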

[19] = molecular target: Bile acid receptor (Homo sapiens) (UniProt Q96RI1); experiment: qHTS assay to identify small molecule agonists of the farnesoid-X-receptor (FXR) signaling pathway (AID 743220; active means well fitted activation curve with a large enough effect in the signal ratio in the repeat runs, not every such curve was filed as active; the % refers to the signal ratio)
Bile acid receptor (Homo sapiens), sequence (Q96RI1 whole entry, looked up): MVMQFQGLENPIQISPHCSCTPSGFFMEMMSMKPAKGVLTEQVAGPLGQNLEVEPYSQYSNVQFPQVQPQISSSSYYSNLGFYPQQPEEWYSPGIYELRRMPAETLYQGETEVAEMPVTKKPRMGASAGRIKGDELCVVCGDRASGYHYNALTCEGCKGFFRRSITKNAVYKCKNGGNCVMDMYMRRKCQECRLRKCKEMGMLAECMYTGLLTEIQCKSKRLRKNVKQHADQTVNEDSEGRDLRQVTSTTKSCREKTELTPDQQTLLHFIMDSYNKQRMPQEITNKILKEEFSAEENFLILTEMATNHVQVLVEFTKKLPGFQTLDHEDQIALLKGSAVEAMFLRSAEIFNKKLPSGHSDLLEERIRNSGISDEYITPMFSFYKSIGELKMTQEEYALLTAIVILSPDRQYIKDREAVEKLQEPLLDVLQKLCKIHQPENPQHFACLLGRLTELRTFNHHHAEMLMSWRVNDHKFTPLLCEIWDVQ
Method in brief: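 Beta-lactamase reporter under UAS control in GeneBLAzer FXR HEK 293T cells (5000/well) measured with LiveBLAzer FRET substrate after 2 h at room temperature. Compound exposure lasted 16 h at 37C.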

[20] = molecular target: Bile acid receptor (Homo sapiens) (UniProt Q96RI1); experiment: qHTS assay to identify small molecule antagonists of the farnesoid-X-receptor (FXR) signaling pathway (AID 743217; active means well fitted inhibition curve with a large enough effect in the signal ratio in the repeat runs, not every such curve was filed as active; the % refers to the signal ratio)
Method in brief: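 FXR-UAS-bla HEK 293T cells (beta-lactamase reporter) given compound plus chenodeoxycholic acid (50 uM final), 16 h at 37C. LiveBLAzer B/G FRET substrate added for 2 h at room temperature; fluorescence read.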

Measured: Potency

CCC(C)N(C)C(=O)c1cc2ccccc2c(-c2ccccc2Cl)n1 (configuration not stated)
not listed: [13] | [14] | [15] | [16] | [17] | [18] | [19] | [20]
inactive: all other assays above

CCN(CC)CCOc1ccc2c(c1)C(=O)c1cc(OCCN(CC)CC)ccc1-2
inactive: [13] | [14] | [3] | [5] | [6] | [7] | [15] | [16]
active: [4] 29.8 µM | [11] 21.1 µM | [12] 26.6 µM | [17] 21.3 µM

CC[C@]12CCCN3CCc4c(n(c5ccccc45)C(=O)C1)[C@@H]32
not listed: [1] | [2] | [3] | [16] | [17] | [19] | [20]
inactive: all other assays above

COc1ccc([C@@H]2Sc3ccccc3N(CCN(C)C)C(=O)[C@@H]2OC(C)=O)cc1
not listed: [1] | [3] | [9] | [13] | [14] | [15] | [19] | [20]
inactive: all other assays above

NCc1ccccc1
inactive: [2] | [4] | [18] | [5] | [6] | [7] | [8] | [11] | [16] | [17]

CN1CCC(=C2c3ccccc3CCc3sccc32)CC1
inactive: [13] | [14] | [3] | [5] | [6] | [10] | [19]

CCCCCCCCCC=O
inactive: [13] | [2] | [4] | [5] | [7] | [8] | [11] | [12] | [16] | [17]

CCCCCCCCCCCCC(=O)O
inactive: [13] | [2] | [4] | [5] | [9] | [12]

Cc1cc(NC(=O)C(=O)O)cc(C)c1Oc1ccc(O)c2c1CCC2
not listed: [1] | [3] | [4] | [5] | [10] | [13] | [14] | [17]
inactive: all other assays above

CCOC(=O)[C@H](CCc1ccccc1)N[C@H]1CCc2ccccc2N(CC(=O)O)C1=O
inactive: [1] | [2] | [4]
active: [8] 29.8 µM | [9] 26.6 µM | [12] 29.8 µM

CC(C)c1cccc(C(C)C)c1NC(=O)NS(=O)(=O)c1cc(C(C)(C)O)co1
not listed: [1] | [2] | [3] | [9] | [13] | [14] | [17] | [18]
inactive: all other assays above

Source: PubChem BioAssay (Tox21)
